This is part of a sample that, as a whole, favours compounds with a hit. Of some 83,000 tested, about 20% had one in any assay.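 Single-concentration screen, 48 h exposure, 96-well plates. Endpoint: percent growth. Below 10 = active.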 Unmarked numbers belong to inactive results. Calls of active or inactive are those of the source.

The experiment relates to UO-31 renal. The experiment in a line: NCI-60 one-dose screen, 48 h (100 = growth as untreated, 0 = no growth, -100 = all killed). The conditions noted are these: 10 µM. As for the experimental part:
Growth inhibition of the UO-31 human tumor cell line is measured as a screen for anti-cancer activity. Cells are grown in 96 well plates and exposed to the test compound for 48 hours. Compounds are tested at a single concentration, which is 10^-5 M for most compounds. The reported endpoint is percent growth (GI% or GIPRCNT), where numbers from 0 - 100% represent growth inhibition, and numbers from -100% - 0 represent cell death. For example, a value of 40 represents 60% growth inhibition. A value of 0 means no net growth occurred over the course of the experiment. A value of -40 indicates 40% of cells at the beginning of the experiment died by the end of the experiment. A value of -100 means all cells are dead at the end of the experiment.
NCI-60 Human Tumor Cell Lines Screen was performed using the standard one-dose NCI protocol, which is described in more detail at https://dtp.cancer.gov/discovery_development/nci-60/default.htm.
Compounds with GIPRCNT values below 10 were considered active. Activity score was based on GIPRCNT using the following formula: […]
Score is 0 for GIPRCNT values of 100 or above, 50 for GIPRCNT values of 0, and 100 for GIPRCNT values of -100.
For the compound `CC(=O)c1cc2c(cc1F)C(C)(C)CCC2(C)C`, the growth is 80%.

Turning to `O=c1cc2oc3cc(O)c(O)cc3c(-c3ccccc3O)c-2cc1O`, the growth was 34.9%. Regarding `CC(C)(O)C#CC#CC(C)(C)O`, the growth was 99.1%.

With `O=C(c1ccc(O)cc1)c1ccc(O)cc1`, the growth was 85%. Regarding `CCN(CC)CCCC(C)Nc1ccnc(/C=C/c2ccc(Cl)cc2)c1` (stereo not given), the growth was -48.5% (active).

As for `COc1cccc(COC(=O)Nc2ccccc2)c1OC`, the growth is 99.5%. Turning to `CC1(C(N)=O)CCC(C(=O)O)C1(C)C` (stereo not given), the growth is 85.9%. As for `CC(=O)c1ccc2c(ccc3ccccc32)c1`, the growth was 100%. With `CCOc1ccccc1/C=N/Nc1nc2ccccc2o1`, the growth is 86.5%. For `CC(=O)OCC(=O)[C@@]1(O)CC[C@H]2[C@@H]3CC[C@@H]4C[C@H](O)CC[C@]4(C)[C@H]3C(=O)C[C@@]21C`, the growth was 96.3%. As to `O=C1OC(c2ccc(F)cc2)CC1CN1CCOCC1` (stereo not given), the growth was 83.5%. Turning to `CCCCC(CC)COC(C)=O` (stereo not given), the growth was 88.3%.

In the case of `CCCCCCCCO`, the growth is 111%.

Consider `CC(C)CCOC(=O)c1ccccc1`, for which the growth is 92%. As for `COc1cc2cc(OC(C)=O)c3cc4c(cc3c2c(OC)c1OC)OCO4`, the growth was 89%. Consider `C#CC(C)(O)c1ccc(Cl)cc1` (stereo not given), for which the growth is 99.4%.

`C[C@]12CC[C@@H]3c4ccc(OCC(=O)O)cc4CC[C@H]3[C@@H]1CCC2=O`: the growth is 86.1%. Take `Cc1ccc(Cl)cc1N1C(=O)CC(Sc2ccccc2N)C1=O` (stereo not given): the growth is 105%.

For the compound `O=C1c2ccccc2C(=O)N1OCc1ccccc1`, the growth was 79.1%.

For the compound `CCCCOC(=O)c1ccc(C(C)C)cc1`, the growth was 91.7%.

As for `S=c1[nH]ccn1-c1ccccc1Cl`, the growth is 94.2%. In the case of `COc1cc(C2c3cc4c(cc3C3OC(=O)C2C3CO)OCO4)cc(OC)c1OC` (stereo not given), the growth is 38.2%.

On to `Cc1cc(N)ccc1-c1ccc(N)cc1C`, for which the growth is 77.1%. `COc1cc(OC)c2ccc(=O)oc2c1`: the growth is 94.9%. Take `Cc1c(C(=O)O)c(=O)n(-c2ccccc2)n1C`: the growth is 89.6%. `Nc1ccc(N=Nc2ccc(O)cc2)c(N)n1`: the growth was 34.7%.

For `Cc1ccc(O)c(C(=O)c2ccccc2)c1`, the growth was 97.2%.

For `C/C(=N\NC(=O)c1ccccc1N)c1ccccc1O`, the growth is 29.3%. With `CCOC(=O)/C(=C/c1ccc(OC)cc1)N(CC)CC` the figure was 92.9%; with `CN(C)CCN(Cc1ccccc1)c1ccccc1`, 107%; with `O=[N+]([O-])c1ccc(S(=O)(=O)NN=C2CCCCC2)cc1`, 67.8%.

With `COc1cc2c(cc1OC)[C@H](C(=O)O)[C@@H](c1ccc(OC(C)C)c(OC)c1)N(C)C2=O`, the growth was 97.6%. As for `COc1ccc(C2(O)CCCCC2)cc1`, the growth was 97%. With `NCC(=O)CCC(=O)O` the figure was 94.6%; with `CC(C)OC(=O)c1cc(NC(=S)OC(C)C)ccc1Cl`, 80.2%; with `O=C1C=CC2=C3c4cc(O)c(O)cc4CC3(O)COC2=C1O` (stereo not given), 86.6%.

As to `CNc1nc(NC)c2cn[nH]c2n1`, the growth was 78.6%. For `O=[N+]([O-])c1cccc(N=Nc2ccc(O)cc2O)c1` the value was 57.3%; for `[O-][N+](=Nc1cccc(Cl)c1)c1cccc(Cl)c1`, 72.8%. Turning to `COc1cc(C(=O)N/N=C/c2cccc([N+](=O)[O-])c2)cc(OC)c1OC`, the growth is 73.7%.
